In PubChem BioAssay (NCI):
The panel holds about 79,000 compounds, 15% with a hit somewhere; the sample as a whole holds those more often. Values without a mark were called inactive. Calls of active or inactive are those of the source. Rule as the data show it: active = growth inhibition above about 70%; inactive = the rest.

Experiment: NCI Yeast Anticancer Drug Screen. Data for the rad50 strain (AID 155);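 also: 0% = growth of vehicle-only cultures of the same strain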
Conditions: S. cerevisiae rad50 strain growth inhibition; at 50.0 µM; hits give high values
Procedure, shortened: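 Growth of the mutant yeast was measured after compound exposure and referenced to vehicle-treated cultures.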

Row | SMILES | growth inhibition
1 | CC(=O)c1ccc(N=C2C=CC(=O)O2)cc1 | 6.85%
2 | COc1cc(Br)cc2nc(-c3cccs3)oc12 | -15.3%
3 | CC(C(O)c1ccc(Cl)cc1)C(O)(C(F)(F)F)C(F)(F)F (stereo not drawn) | 99.2% (active)
4 | OC(NN=C1CCCC1)(C(F)(F)Cl)C(F)(F)Cl | -12.9%
5 | c1ccc(OC23CC4CC(CC(C4)C2)C3)cc1 | -9.45%
6 | CCCCC(=O)N/N=C/c1ccccc1OCC | -7%
7 | CCOC(=O)CC(NC(=O)CC(N)C(=O)O)C(=O)OCC (stereo not drawn) | 7.15%
8 | CN(C)CCC(C(=O)NCc1ccccc1)C(=O)NCc1ccccc1 | -6.1%
9 | CCOc1ccc2nc(C)ccc2c1 | 3.25%
10 | CCOc1ccc(-c2nc(-c3oc4ccccc4c(=O)c3OC(C)=O)cs2)cc1 | -5.25%
11 | Nc1cccc2c1C(=O)c1cccc(N)c1C2=O | 7.65%
12 | O=[N+]([O-])c1ccc(Sc2c3ccccc3nc3cc(Cl)ccc23)cc1 | -32.2%
13 | O=c1c(SCc2ccc(Cl)cc2)c(N2CCCCC2)cnn1-c1ccccc1 | 20.5%
14 | Cc1ccc(S(=O)(=O)N/N=C(/c2ccccc2)c2ccsc2C)cc1 | 6.7%
15 | NC1=NN(c2ccccc2)C(=O)C1C(=O)CCC(=O)Nc1cccc(Cl)c1 (stereo not drawn) | 9.9%
16 | CC#CC#C/C=C1/C=CC2(CC=CO2)O1 (stereo not drawn) | 1.55%
17 | NC(=O)C1CCCC1 | -3.3%
18 | O/N=C1/C(=C/c2ccccc2)CCCC1C(NO)c1ccccc1 (stereo not drawn) | 27.9%
